The full data set covers some 7,900 targets. This sample favours those with a hit. About 0.6% of all pairs of compound and target were hits.
How the values were obtained:
Assay in all cases: log2 fold change, soluble protein after heating vs DMSO (PISA); higher = thermal stabilisation; K562 cells, 10 uM, 30 min; active = over 0.2 and 3.5 SD of the protein, either way, in both replicates (recomputed)
[1] = target: AAGAB (UniProt Q6PD74)
In short: (§1)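 Values are thermal stability changes relative to control samples and are taken from duplicates. They are stated as log2 fold changes. Before quantification by TMTpro 16plex LC-MS/MS with equalised channel sums, K562 cells at 2×10^6 cells/mL were treated with 10 μM compound for 30 min, heated in aliquots for 3 min across 48°C-58°C, pooled, extracted in PBS with 0.5% NP-40 at 4°C, and centrifuged at 21,000xg for 90 min to give the soluble supernatant.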

[2] = target: AAK1 (UniProt A0A096LP25)
In short: as §1

[3] = target: AAK1 (UniProt Q2M2I8)
In short: as §1

Measured: log2 fold change

Sequence of AAGAB (Q6PD74 whole entry, looked up): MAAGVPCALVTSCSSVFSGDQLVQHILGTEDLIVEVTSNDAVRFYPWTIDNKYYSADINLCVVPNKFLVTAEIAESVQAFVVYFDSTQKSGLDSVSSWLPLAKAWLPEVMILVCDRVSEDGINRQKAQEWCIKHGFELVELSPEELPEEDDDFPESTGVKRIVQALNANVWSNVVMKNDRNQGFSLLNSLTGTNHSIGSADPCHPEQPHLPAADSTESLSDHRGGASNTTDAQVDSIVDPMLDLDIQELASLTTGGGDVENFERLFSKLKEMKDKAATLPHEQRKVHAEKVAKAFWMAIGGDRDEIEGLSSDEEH
Sequence of AAK1 (UniProt Q2M2I8) (Q2M2I8 whole entry, looked up): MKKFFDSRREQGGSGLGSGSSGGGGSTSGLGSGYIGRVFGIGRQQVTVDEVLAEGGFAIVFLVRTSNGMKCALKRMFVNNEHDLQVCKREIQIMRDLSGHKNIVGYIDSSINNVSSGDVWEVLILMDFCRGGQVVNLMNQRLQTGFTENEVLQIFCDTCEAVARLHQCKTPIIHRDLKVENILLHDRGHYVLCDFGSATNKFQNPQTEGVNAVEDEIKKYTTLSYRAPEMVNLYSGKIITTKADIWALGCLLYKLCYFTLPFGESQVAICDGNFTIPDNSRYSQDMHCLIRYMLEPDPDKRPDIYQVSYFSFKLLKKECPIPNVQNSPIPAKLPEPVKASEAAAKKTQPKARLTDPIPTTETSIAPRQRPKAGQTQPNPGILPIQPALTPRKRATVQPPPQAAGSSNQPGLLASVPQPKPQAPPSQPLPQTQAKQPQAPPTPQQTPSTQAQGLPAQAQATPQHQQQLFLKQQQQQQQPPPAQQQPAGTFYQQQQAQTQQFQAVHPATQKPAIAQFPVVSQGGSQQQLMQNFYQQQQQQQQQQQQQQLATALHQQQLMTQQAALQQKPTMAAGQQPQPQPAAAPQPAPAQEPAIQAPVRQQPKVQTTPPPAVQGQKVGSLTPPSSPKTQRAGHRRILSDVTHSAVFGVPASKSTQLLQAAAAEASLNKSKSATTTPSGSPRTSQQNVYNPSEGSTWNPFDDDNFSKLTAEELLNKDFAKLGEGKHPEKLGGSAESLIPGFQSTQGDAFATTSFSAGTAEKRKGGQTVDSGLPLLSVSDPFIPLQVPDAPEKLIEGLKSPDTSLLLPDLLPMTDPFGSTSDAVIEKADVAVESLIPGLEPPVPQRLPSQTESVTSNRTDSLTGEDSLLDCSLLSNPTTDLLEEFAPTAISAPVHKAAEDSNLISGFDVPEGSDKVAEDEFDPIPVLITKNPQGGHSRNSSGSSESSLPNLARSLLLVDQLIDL

Cc1sc2c(c1C)C(c1ccc(Cl)cc1)=N[C@@H](CC(=O)OC(C)(C)C)c1nnc(C)n1-2
inactive: [1] -0.03 | [2] -0.024 | [3] -0.217

O=C(N[C@@H](COc1ccc2[nH]c(=O)[nH]c2c1)c1ccccc1)c1cccn(Cc2ccc(F)c(F)c2)c1=O
inactive: [1] -0.025 | [2] -0.056 | [3] 0.02

c1ccc([C@@H]2C[C@H]2NC2CCNCC2)cc1
inactive: [1] 0.038 | [2] 0.072 | [3] -0.017

Cc1ccccc1-n1c(Cn2cnc3c(N)ncnc32)nc2cccc(C)c2c1=O
inactive: [1] 0.198 | [2] -0.046 | [3] 0.083

Cc1sc2c(c1C)C(c1ccc(Cl)cc1)=N[C@@H](CC(N)=O)c1nnc(C)n1-2
inactive: [1] 0.044 | [2] -0.041 | [3] 0.039
